The record followed here is PubChem BioAssay AID624116 (National Center for Advancing Translational Sciences (NCATS), 2012).

Inconclusive results are not listed. Where a call stands in place of a potency, no number is given. Calls of active or inactive are those of the source. Calls come from the whole dose curve; as a rule, active = well fitted activation curve with a large enough effect; inconclusive = small, poorly fitted or top-dose-only effect; inactive = no such curve, though single readings can be large or run the other way.
Potency is the fitted concentration of half-maximal effect.

The assay can be described thus: qHTS Assay for Rab9 Promoter Activators: Hit Validation Using Renilla Luciferase Read-Out for Rab9. Particulars: Huh7 Rab9 promoter Renilla luciferase reporter, 24 h; series mostly up to 76.9 µM. An excerpt: Niemann Pick Type C (NPC) is a rare neurodegenerative lipidosis that is characterized by lipid storage in the endosomal/lysosomal system. Treatment modalities for this devastating disease are currently non-existent due to the severe obstacles associated with accessing the central nervous system with proteins or genes. The majority of mutations causing NPC disease are missense mutations that are distributed throughout the length of the NPC1 protein, with the most prevalent being the I1061T allele. Although NPC1 mutant proteins may be functional, they are typically trapped in the ER due to misfolding. […] We have developed and optimized a cell based renilla luciferase reporter assay in 1536 well format for the identification of up-regulators of the mutant Rab9 promoter. This assay presents data on the validation of hits from the primary screen, which used a firefly luciferase read-out. NIH Chemical Genomics Center [NCGC] NIH Molecular Libraries Probe Production centers Network [MLPCN] MLPCN Grant: MH089375 Assay Submitter (PI): Yiannis A. Ioannou
Huh7 cells stably expressing NPC promoter-luciferase will be seeded at 1,500 cells/well in 5 uL in 1,536-well white opaque plates with 23 nL/well of compound in DMSO solution. The assay plates will be incubated at 37 deg C for 24 hours, after which 3 uL/well BriteLite plus luciferase detection reagent mixture (Perkin Elmer) will be added. Luminescence signal will be measured in a ViewLux plate reader (Perkin Elmer) after a 10 minute incubation at the room temperature.
Take `O=C(N/N=C/c1ccc(-c2ccc(Br)cc2)o1)c1ccc2c(c1)OCO2`: the Potency entry was “inactive”.
`O=C(CSc1ncccn1)Nc1cccc2ccccc12`: the Potency entry is “inactive”.
With `CC(C)(C)NC(=S)NNC(=O)c1ccc2ncccc2c1`, the Potency entry was “inactive”.
Consider `NCCOc1ccccc1-c1ccccc1`, for which the Potency result was “inactive”.
For `CC1CCCN(C(=S)Nc2ccc(Nc3ccccc3)cc2)C1` (stereo not given), the Potency result was “inactive”.
For `COC(=O)c1ccc(NC(=O)c2ccc3nc(C)sc3c2)cc1` the value was “inactive”; for `Cc1ccccc1NC(=O)CSc1ccc(-c2cccnc2)nn1`, “inactive”; for `CCOC(=O)c1cc2sccc2n1CC(=O)N1CCCc2ccccc21`, “inactive”.
On to `Cc1nnc2n(c1=O)N=C(c1ccc(Cl)cc1)CS2`, for which the Potency result was “inactive”.
In the case of `N#CC/C(N)=N/NC(=O)CCCNc1ncc(C(F)(F)F)cc1Cl`, the Potency result was “inactive”.
For `CC(C)(C)C(=O)NC(=S)Nc1ccccc1F`, the Potency entry is “inactive”.
Take `COc1ccccc1N(C(=O)c1snc(C(N)=O)c1N)C(C(=O)NC1CCCCC1)c1cccc(OC)c1OC` (stereo not given): the Potency is 26 µM (active).
For `COCCSc1ncnc2c1oc1nc3c(cc12)COC(C)(C)C3` the value was “inactive”; for `COc1ccc(C)cc1N(C(=O)CNC(=O)c1ccco1)C(C(=O)NC1CCCC1)c1cccnc1` (stereo not given), “inactive”; for `O=C(c1cccc(Oc2ccc([N+](=O)[O-])cc2)c1)N1CCOCC1`, “inactive”.
As to `COc1ccc(NC(=O)Nc2ccc(Cc3ccncc3)cc2)cc1OC`, the Potency entry is “inactive”.
`O=C(CSc1nnc(-c2ccc([N+](=O)[O-])cc2)o1)Nc1ccccn1`: the Potency entry is “inactive”.
In the case of `CCCNC(=O)C1CCN(S(=O)(=O)c2ccc3[nH]c(=O)ccc3c2)CC1`, the Potency entry was “inactive”.
Turning to `CC(=O)Nc1nnc(SCC(=O)NCCOc2ccccc2)s1`, the Potency entry was “inactive”.
With `CCOC(=O)CSc1nc2cc(C)ccc2cc1C#N`, the Potency result was “inactive”.
For the compound `Cc1ccc(NC(=O)Nc2cccc3ccccc23)cc1`, the Potency result was “inactive”.
For `CN(C)/C=N/c1c(C#N)cnn1-c1nc2ccccc2s1`, the Potency result is “inactive”.
With `CCOC(=O)c1ccccc1NC(=O)CSc1nnc(Cc2cccn2C)n1-c1ccc(F)cc1`, the Potency was 36.8 µM (active).
On to `CC1CCc2sc(C(=O)NNC(=S)NC3CC3)cc2C1` (stereo not given), for which the Potency result was “inactive”.
In the case of `CC(=O)NC(=S)Nc1ccc2oc(-c3cc(F)c(F)cc3Cl)nc2c1`, the Potency entry is “inactive”.
Consider `Cc1csc(NC(=O)CSc2nnc(-c3ccncc3)o2)n1`, for which the Potency entry was “inactive”.
As for `O=C(O)C1=CC[C@@H](c2ccc(Cl)cc2)N(S(=O)(=O)c2ccc(Cl)cc2)[C@H]1c1ccccc1`, the Potency was 14.6 µM (active).
As for `COCCNC(=O)CN1C(=O)NC(c2ccccc2)(c2ccccc2)C1=O`, the Potency entry was “inactive”.
On to `CCCCn1c(CCNC(=O)c2cccs2)nc2ccccc21`, for which the Potency result was “inactive”.
For `O=C(C[N+]1(CC#Cc2ccccc2)CCCCC1)c1ccccc1` the value was “inactive”; for `COc1ccc(-c2cc(C(=O)Nc3ccccc3F)on2)cc1`, “inactive”; for `O=C(NCCSCc1c(F)cccc1Cl)c1ccc(CN2CCOCC2)cc1`, “inactive”.
For the compound `COC(=O)CSc1nc2cc3c(cc2cc1C#N)OCO3`, the Potency result is “inactive”.
As for `COc1ccc(/C=C\C(=O)c2c(O)ccc3c(C)cc(=O)oc23)cc1OC`, the Potency result was “inactive”.
Take `CCOC(=O)c1ccc(NC(=O)Oc2cc(C)c(Cl)cc2C(C)C)cc1`: the Potency entry is “inactive”.
Consider `CC(=O)Nc1ccc(NC(=O)COc2ncnc3ccccc23)cc1`, for which the Potency result was “inactive”.
As to `Cn1c(CCN2CCN(c3ccccc3)CC2)nc2cc(NC(=O)c3ccco3)ccc21`, the Potency entry is “inactive”.
`COC(=O)c1ccccc1NC(=O)c1ccc(-c2ccc(Br)cc2)o1`: the Potency entry was “inactive”.
As for `CCN(Cc1nc2cc(Cl)ccc2c(=O)[nH]1)C(=O)C1CC(=O)N(c2cccc3ccccc23)C1` (stereo not given), the Potency result is “inactive”.
For `Cc1ccc(S(=O)(=O)/N=C(/Nc2ccccn2)c2ccc(Cl)cc2)cc1`, the Potency was 14.6 µM (active).
